PubChem BioAssay AID1942 (Johns Hopkins Ion Channel Center, 2009)
Among all 2,400 compounds or so, about 580 (24%) were called active. Only a sample is shown. Unmarked numbers belong to inactive results.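 How the source made its calls: active means activity change at or above the mean plus 3 SD of buffer wells without dofetilide, per plate; inactive means the rest.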

What follows are compounds tested against Potassium voltage-gated channel subfamily KQT member 2 (Rattus norvegicus) (UniProt O88943) (assay: rat KCNQ2 channel activation by compounds alone, confirmation, counter-screen for hERG block protector project, cell-based, CHO, FluxOR thallium flux (AID 1942;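 further: normalized value minus buffer-control mean plus three SD of buffer wells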)). Conditions: CHO-KCNQ2 cells, FluxOR thallium flux fluorescence; at 10 µM; active compounds read high.
Potassium voltage-gated channel subfamily KQT member 2 (Rattus norvegicus), sequence (O88943 whole entry, looked up): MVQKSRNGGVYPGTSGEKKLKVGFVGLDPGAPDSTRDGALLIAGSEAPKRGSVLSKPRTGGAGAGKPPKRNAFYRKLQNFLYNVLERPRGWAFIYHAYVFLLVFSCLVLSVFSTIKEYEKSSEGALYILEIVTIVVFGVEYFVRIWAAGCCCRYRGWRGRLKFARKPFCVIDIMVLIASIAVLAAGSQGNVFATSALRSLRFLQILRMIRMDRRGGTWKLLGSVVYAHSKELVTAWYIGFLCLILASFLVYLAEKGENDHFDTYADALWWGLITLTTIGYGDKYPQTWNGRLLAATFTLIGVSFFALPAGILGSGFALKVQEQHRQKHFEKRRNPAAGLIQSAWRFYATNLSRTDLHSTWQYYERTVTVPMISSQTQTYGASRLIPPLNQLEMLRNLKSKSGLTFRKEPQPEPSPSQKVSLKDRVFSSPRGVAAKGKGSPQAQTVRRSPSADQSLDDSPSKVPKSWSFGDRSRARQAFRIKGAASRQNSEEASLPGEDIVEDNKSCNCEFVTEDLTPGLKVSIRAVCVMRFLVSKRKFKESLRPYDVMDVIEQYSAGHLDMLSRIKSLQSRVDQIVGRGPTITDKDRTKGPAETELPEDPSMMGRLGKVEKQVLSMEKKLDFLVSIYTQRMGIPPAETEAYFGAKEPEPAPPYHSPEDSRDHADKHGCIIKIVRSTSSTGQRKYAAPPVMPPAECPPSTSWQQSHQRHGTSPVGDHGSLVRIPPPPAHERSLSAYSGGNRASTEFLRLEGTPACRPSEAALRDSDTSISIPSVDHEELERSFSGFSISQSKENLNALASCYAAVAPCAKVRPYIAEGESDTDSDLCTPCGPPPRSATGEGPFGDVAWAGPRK

SMILES | activity change, less the hit threshold
c1ccc2oc(-c3nn4c(Cn5cnc6ccccc65)nnc4s3)cc2c1 | -19.1%
Cc1cc(-c2ccccc2)[nH]c(=O)c1S(=O)(=O)c1ccccc1 | -13%
Cc1noc(C)c1COc1cccc(C(=O)NCc2cccc(Cl)c2)c1 | -21.4%
O=C(CN1CCCCCCC1)Nc1cccc(Cl)c1Cl | -20.9%
Cc1nnc(SCc2cc(=O)oc3cc(O)ccc23)n1Cc1ccccc1 | -14.7%
Cc1cnc(NC(=O)CN2CCN(c3ccccc3F)CC2)s1 | -16.9%
CC1CCC(n2c(=S)[nH]c3ccccc3c2=O)CC1 (centres undefined) | 47.8% (active)
CN(CC(=O)Nc1nc2ccccc2s1)S(=O)(=O)c1ccc(Cl)cc1 | -27%
CCN(CC)S(=O)(=O)c1ccc2[nH]c(=O)cc(C(=O)Nc3cccc(C(C)=O)c3)c2c1 | -14.9%
O=c1[nH]c(SCc2cccc(Cl)c2)nc2ccccc12 | -14.1%
S=C(N/N=C/c1cccc2ccccc12)Nc1cccc(Cl)c1 | -17.2%
CN1/C(=C/C=C(C#N)C#N)C=Cc2ccccc21 | -17.6%
O=C(O)COc1ccccc1/C=C1\SC(=S)N(NC(=O)c2ccccc2O)C1=O | -12.9%
COc1ccc(C(=O)Nc2ccccc2C(=O)O)cc1Cl | -8.6%
CCC(C)n1c(=S)[nH]c2ccccc2c1=O (centres undefined) | 25% (active)
Cc1ccc(Cn2nnc3c(=O)n(CC(=O)N4CCCc5ccccc54)cnc32)cc1 | -14.8%
CCOc1cccc(Nc2cc3n(c(=O)n2)CCc2cc(OC)c(OC)cc2-3)c1 | -19.8%
CC(C)(C)NC(=O)C(=O)NNC(=O)c1ccccc1 | -9.7%
CCOc1cc(N2CCCC2)ccc1[N+](=O)[O-] | -13.1%
O=C(NCc1ccccc1)C(=O)Nc1nc(C23CC4CC(CC(C4)C2)C3)cs1 | -21.1%
Cc1ccccc1Cc1c(C)nc2c(C(=O)NCc3ccc4c(c3)OCO4)cnn2c1C | -18.7%
CCCN1CCN(CCCNC(=O)Cn2nc(C)n3c(cc4cc(OC)ccc43)c2=O)CC1 | -25.2%
COc1ccc(C(=O)CC(=O)C(=O)Nc2ccc(C)cc2Cl)cc1 | 10.2% (active)
CCCCNC1=CC(=O)C(=O)c2ccccc21 | -18.9%
Cc1onc(C(=O)N2CCC(C(N)=O)CC2)c1-c1ccccc1Cl | -22.2%

SMILES | activity change, less the hit threshold
O=C(Nc1ccccc1)OCCCCCOC(=O)Nc1ccccc1 | -18.2%
C=CCN(c1ccc(Cl)cc1)S(=O)(=O)c1cccc(C(=O)O)c1 | 4.4% (active)
Cc1ccccc1Cn1nc(C)c(NC(=O)c2ccccc2)c1C | 51.6% (active)
O=C(N/N=C/C(Cl)=C/c1ccc([N+](=O)[O-])cc1)C(=O)Nc1ccc(C(=O)O)cc1 | -18.4%
O=C(N/N=C/c1ccsc1)C1CC1 | -15.9%
Cn1cnnc1SCC(=O)NCc1ccccc1 | -24.1%
N#Cc1c(-c2ccco2)c2c([nH]c1=S)CCCC2 | -16.2%
COc1cccc(-c2nnc(Nc3nc4c(F)cccc4s3)o2)c1 | 13.2% (active)
Cc1ccc(OC(=O)c2sc3ncn(C)c(=O)c3c2C)cc1 | -29.2%
CC(=O)c1ccc2c(c1)OCCOCCOCCO2 | -20.1%
O=C(CCC(=O)N1CCN(S(=O)(=O)c2ccccc2)CC1)c1cccs1 | -13.6%
Nc1nc(O)c(N=Nc2ccc(S(N)(=O)=O)cc2)c(=O)[nH]1 | -16.5%
O=C(CSc1nnc(-c2ccncc2)o1)c1cccc([N+](=O)[O-])c1 | -29.3%
N#Cc1cccc(NC(=O)c2nc(-c3ccccc3)n(-c3ccccc3)n2)c1 | -22.3%
COc1ccc(NC(=O)CNC(=O)c2cccs2)cc1Cl | -13.7%
CCOc1ccc(S(=O)(=O)N2CCN(Cc3ccc4c(c3)OCO4)CC2)cc1C | -28.7%
O=C(O)CNC(=O)c1ccc(NC(=O)/C(=C/c2ccccc2)NC(=O)c2ccco2)cc1 | -25.9%
Cc1ccc(C(=O)NC(=S)N(C)C2CCCCC2)cc1 | 5.4% (active)
CC(Oc1ccc(Cl)cc1Cl)C(=O)NC(=S)N1CCc2ccccc21 (centres undefined) | 24.1% (active)
O=C(NC(=S)N1CCc2ccccc21)c1ccccc1 | 38.5% (active)
O=C(Nc1ncc(Cc2ccc(C(F)(F)F)cc2)s1)c1ccc(-c2cccc([N+](=O)[O-])c2)o1 | -12.3%
Cc1csc2c(N3CCCCC3)ncnc12 | 3.5% (active)
CCCCNC(=O)COC(=O)c1ccc(NC(C)=O)cc1 | -20.3%
COC(=O)c1c(NS(=O)(=O)Cc2ccccc2)sc2c1CCCC2 | 42.1% (active)
CCOC(=O)C1=C(Cc2ccc(C)cc2)C(=O)c2ccccc2C1=O | -0.5%

SMILES | activity change, less the hit threshold
Cc1cc(=S)nc(-c2ccccn2)[nH]1 | -4.4%
O=S(=O)(NC(=S)NC1CCCCC1)c1ccc(Cl)cc1 | 19.8% (active)
O=S(=O)(NCc1ccc(Cl)cc1Cl)c1ccc(N2CCOCC2)nc1 | -15%
O=C(CCCc1c[nH]c2ccccc12)Nc1ccc(S(=O)(=O)Nc2ncccn2)cc1 | -22%
O=C(O)CCCCCNc1nc(=S)[nH]c2ccccc12 | -0.8%
Cn1ccnc1C(O)c1cccc(OCc2ccccc2)c1 (centres undefined) | -25.3%
COc1cc2c(cc1OC)C(C)N(C(=S)NC(=O)c1ccccc1)CC2 (centres undefined) | -10.9%
CN(C)CCCN=C(NO)c1ccc(Cl)cc1Cl | -14.9%
O=C(NCc1cccnc1)c1ccc(NS(=O)(=O)c2ccc(F)cc2)cc1 | -4.9%
Cc1nn(CC(=O)Nc2ccc(C(=O)N3CCCC3)cc2)c(=O)c2ccccc12 | 11.5% (active)
Cc1ccccc1NC(=O)CN1C(=O)S/C(=C\c2ccc(-c3cccc(C(=O)O)c3C)o2)C1=O | -22.4%
CCCNC(=O)N(C)c1nncnc1C(=O)NC | -17.3%
S=c1[nH]nc(-c2ccco2)n1/N=C/C(Cl)=C/c1ccccc1 | -17.6%
CCOC(=O)Cn1cc(C=O)c2ccccc21 | -12.9%
O=C(Cc1cccs1)Nn1c(Cc2cccs2)nc2ccccc2c1=O | 54.3% (active)
COCCN1C(=O)C(=O)/C(=C(/O)c2ccc(S(=O)(=O)N3CCOCC3)cc2)C1c1ccc(OC)c(OC)c1 (centres undefined) | -17.7%
NC(=O)C1CCN(C(=O)CC(c2ccccc2)c2ccccc2)CC1 | -24%
NC(=O)c1cccc(N=Cc2cc(Cl)cc(Cl)c2O)c1 | 28.8% (active)
Cc1cccc(/C=C/C(=O)c2cc(Br)ccc(=O)c2O)c1 | 3% (active)
COc1ccccc1-n1cnc2sc(C)c(C)c2c1=O | -17.7%
Cc1ccccc1C(=O)Nc1nc(=S)ss1 | 58.6% (active)
O=C(NNC(=O)C12CC3CC(CC(O)(C3)C1)C2)c1ccccc1O | -1.7%
O=C(CNCC1CCCO1)N1CCCCCC1 (centres undefined) | -15.5%
CCCCOC(=O)c1ccc(NC(=S)NC(=O)c2c(Cl)cnn2C)cc1 | -10%
O=C(O)/C=C/C(=O)Nc1ccc(OC(F)(F)F)cc1 | -10.2%

SMILES | activity change, less the hit threshold
CN(Cc1ccccc1)C(=S)NC(=O)c1cccs1 | 7.6% (active)
Cc1nnc(NC(=O)C2CCCN(S(=O)(=O)c3ccccc3C(F)(F)F)C2)s1 (centres undefined) | 4.9% (active)
Cc1cccc(NC(=O)C(=O)NNC(=O)c2ccc(C(C)(C)C)cc2)c1 | 110% (active)
Cc1ccc(NC(=O)c2c([N+](=O)[O-])c(C(C)(C)C)nn2C)cc1 | -17.2%
Nc1ncnc(Oc2cccc3cccnc23)c1[N+](=O)[O-] | -25.4%
O=C(NC(=S)NCCc1ccccc1)c1cccc(Cl)c1 | -22.4%
COc1ccc(N2CCN(C(=S)Nc3cccc(OC)c3)CC2)cc1 | -8.3%
Cc1c(C(=O)NC(=S)NCc2cccnc2)oc2ccccc12 | -18.2%
CC1(C)CC(=O)c2c(nn(-c3ccccc3)c2-c2ccncc2)C1 | -16.4%
Cc1ccc(C(C#N)c2ccc3c(C(F)(F)F)cc(C(F)(F)F)nc3n2)cc1 (centres undefined) | -5.9%
Cc1ccc(C)c(NC(=S)NC(=O)c2cncc(Br)c2)c1 | -2.9%
Nc1ccc(NC(=O)Nc2ccc(N)cc2)cc1 | -14.5%
C=CCn1c(=S)[nH]c2nc3c(cc2c1=O)CCCC3 | -7.5%
Nc1nc(Br)c2c(F)cccc2c1-c1ccc(Cl)cc1 | -21.1%
COc1cc(NC(=O)c2ccccc2OCc2ccccc2)cc(OC)c1OC | -26.8%
CCN1C(=O)[C@H]2[C@@H](c3ccc(-c4ccc(OC)cc4)cc3)N[C@@](C)(C(=O)OC)[C@H]2C1=O | -17.6%
COc1cc(OC)cc(C(=O)NC(=S)N(Cc2ccccc2)C(C)C)c1 | 31.3% (active)
O=C(NC(=S)Nc1ccccc1)c1cncc(C#Cc2ccccc2)c1 | -13%
Cc1ccc(CC23CN4CCN(CC(C4)C2O)C3)c(C)c1 (centres undefined) | -8.4%
Cc1cccc(N=Cc2cc(Br)cc(Cl)c2O)c1 | 30.4% (active)
O=C1N(CN2CCN(Cc3ccccc3)CC2)c2ccccc2C12OCCCO2 | -12.5%
Cc1ccc(OC(=O)c2ccc(Br)o2)cc1 | 46.8% (active)
COC(=O)c1sccc1NC(=S)NCc1ccc(Cl)cc1 | 3.3% (active)
O=C(NC(=S)Nc1ccccc1)c1cc(-c2ccccc2)nc2ccccc12 | -5.5%
